Measurements taken from PubChem BioAssay.
“And” between values parts separate entries of the source, which are not always exact repeats. Equal values may be shown once. For part of these data: Results with a measured potency or affinity are listed apart. The source made the active and inactive calls. Unless noted, the rule behind the calls is not given here.

Key:
[1] = polyglutamine-triggered caspase-3 activation inhibitors, cell-based (AID 1583); conditions: polyglutamine-induced caspase-3 activation, cell assay; stronger effect = higher value;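 tested at 10 µM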
[2] = suppressors of polyQ aggregation in yeast, 75Q-TubU reporter (AID 1593); conditions: Yeast 75Q polyglutamine aggregation reporter
[3] = rescue of polyQ-huntingtin neuronal dysfunction in worms, whole organism, C. elegans mechanosensory neurons, N-terminal huntingtin (AID 1599); conditions: touch response, stronger effect = higher value
[4] = inhibitors of mitochondrial cytochrome c release, biochemical, purified mitochondria (AID 1603); conditions: stronger effect = lower value;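 note: mouse liver mitochondria challenged with calcium chloride; signal normalized to the plate average as 100%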
[5] = inhibitors of polyQ protein aggregation (AID 1604); conditions: polyglutamine-induced protein aggregation inhibition assay; stronger effect = higher value; tested at 2.5 µM
[6] = enhancers of glutamate uptake in motor neurons, MN-1 cell line (AID 1612); conditions: MN-1 motor neuron cells, stronger effect = higher value;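 note: tested at 1 µM final; 0% = mean of DMSO vehicle wells on each plate; positive means more glutamate uptake than control and negative means less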
[7] = suppressors of polyglutamine aggregation in yeast, 75Q-TubH (AID 1616); conditions: S. cerevisiae 75Q-TubH polyglutamine aggregation suppression; stronger effect = higher value
[8] = Cy5 fluorescence interference with SSB-bound oligo, artefact control for HCV NS3 helicase inhibitor project, biochemical, NIH Clinical Collection, E. coli SSB (AID 743268)
[9] = test system: Hepatitis C virus NS3 helicase; test: HCV NS3 helicase inhibitors, primary screen, biochemical, fluorescence polarization, NIH Clinical Collection (AID 743270); conditions: NS3 helicase binding to Cy5-dT15 DNA, stronger effect = higher value, concentration not given here
[10] = target: Single-stranded DNA-binding protein (Escherichia coli (strain K12)) (UniProt P0AGE0); test: E. coli SSB displacement from DNA, counter-screen for HCV NS3 helicase inhibitor project, biochemical, fluorescence polarization, NIH Clinical Collection (AID 743271; in the data active = inhibition above about 28%); conditions: stronger effect = higher value, concentration not given here
[11] = fluorescence interference in NS3h assay format, artefact control for HCV NS3 helicase inhibitor project, biochemical, NIH Clinical Collection (AID 743272); conditions: fluorescence interference counterscreen, stronger effect = lower value;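 note: HCV NS3 helicase with a Cy5 labelled single stranded DNA probe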
[12] = modulation of C. elegans fzo-1 (AID 1259413);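 note: fzo-1 mutant C. elegans worms in liquid wells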; conditions: C. elegans fzo-1 modulator screen, mean read-out; stronger effect = higher value
[13] = target: NAD(+) hydrolase SARM1 (Homo sapiens) (UniProt Q6SZW1); test: SARM1 TIR NADase inhibitors, cell lysate, NAD-Glo luminescence (AID 1508614;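 active = compound whose remaining NAD level is above about 45 nM, limit read from the data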;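 note: higher remaining NAD means stronger inhibition of SARM1 NADase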); conditions: SAM-TIR HEK293T lysate NADase, at 1 µM, stronger effect = higher value
Sequence of NAD(+) hydrolase SARM1 (Homo sapiens) (Q6SZW1 whole entry, looked up, the tested form may be a part): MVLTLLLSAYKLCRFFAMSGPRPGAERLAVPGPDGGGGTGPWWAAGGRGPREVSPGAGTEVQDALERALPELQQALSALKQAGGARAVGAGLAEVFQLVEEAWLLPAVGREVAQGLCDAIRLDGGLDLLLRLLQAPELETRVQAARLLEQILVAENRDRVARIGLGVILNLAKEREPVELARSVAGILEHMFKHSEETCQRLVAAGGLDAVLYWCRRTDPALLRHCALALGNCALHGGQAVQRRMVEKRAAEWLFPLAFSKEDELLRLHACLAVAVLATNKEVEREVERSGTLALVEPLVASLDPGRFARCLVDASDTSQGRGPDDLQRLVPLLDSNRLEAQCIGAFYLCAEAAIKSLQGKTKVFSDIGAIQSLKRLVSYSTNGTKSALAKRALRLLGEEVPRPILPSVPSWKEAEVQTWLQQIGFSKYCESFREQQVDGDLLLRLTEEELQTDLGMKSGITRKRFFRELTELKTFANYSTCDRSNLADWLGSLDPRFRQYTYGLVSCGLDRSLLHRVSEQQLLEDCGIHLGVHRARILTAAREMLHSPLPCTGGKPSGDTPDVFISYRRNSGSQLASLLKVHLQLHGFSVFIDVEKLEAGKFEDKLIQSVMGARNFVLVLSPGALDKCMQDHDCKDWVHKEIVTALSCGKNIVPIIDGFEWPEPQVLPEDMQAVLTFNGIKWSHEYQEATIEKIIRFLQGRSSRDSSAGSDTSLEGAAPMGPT

[14] = target: Mitogen-activated protein kinase 7 (Homo sapiens) (UniProt Q13164); test: ERK5 transactivation activators in reporter cells, primary screen, cell-based, HTS (AID 1508626;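 active = luciferase signal above three times the same-plate solvent-only control wells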;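 note: luciferase driven by Gal4-ERK5 fusion binding five Gal4 sites before minimal TATA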); conditions: HeLa Gal4-ERK5 transactivation, 18 h, at 5 µM, stronger effect = higher value
Sequence of Mitogen-activated protein kinase 7 (Homo sapiens) (Q13164 whole entry, looked up, the tested form may be a part): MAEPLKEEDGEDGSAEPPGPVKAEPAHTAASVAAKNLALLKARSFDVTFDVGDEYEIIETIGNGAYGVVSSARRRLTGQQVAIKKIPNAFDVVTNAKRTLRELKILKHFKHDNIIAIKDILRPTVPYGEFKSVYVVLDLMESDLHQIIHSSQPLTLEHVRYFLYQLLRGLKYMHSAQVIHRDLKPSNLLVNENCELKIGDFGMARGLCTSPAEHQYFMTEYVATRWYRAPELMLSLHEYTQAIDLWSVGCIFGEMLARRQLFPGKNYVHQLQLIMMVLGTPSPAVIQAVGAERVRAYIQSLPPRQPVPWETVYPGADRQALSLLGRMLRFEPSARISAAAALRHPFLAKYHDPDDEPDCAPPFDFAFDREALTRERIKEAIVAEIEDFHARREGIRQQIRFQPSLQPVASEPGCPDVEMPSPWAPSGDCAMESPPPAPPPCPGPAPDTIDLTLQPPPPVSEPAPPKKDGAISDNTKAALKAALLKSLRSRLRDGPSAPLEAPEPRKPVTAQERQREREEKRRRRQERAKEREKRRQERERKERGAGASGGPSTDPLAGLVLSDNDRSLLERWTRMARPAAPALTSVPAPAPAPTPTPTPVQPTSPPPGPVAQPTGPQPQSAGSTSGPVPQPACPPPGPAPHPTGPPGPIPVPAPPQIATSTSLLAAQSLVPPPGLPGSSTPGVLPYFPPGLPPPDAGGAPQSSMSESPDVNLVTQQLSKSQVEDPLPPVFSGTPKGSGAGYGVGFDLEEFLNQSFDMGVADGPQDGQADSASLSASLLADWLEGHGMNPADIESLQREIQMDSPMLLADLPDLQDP

[15] = viability rescue of complex I mutant cybrids, primary screen, cell-based, galactose medium, ATP luminescence (AID 1645843;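 active = z-score of at least 1.8 in each of two replicates, scored against plate mean and spread of sample wells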;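 note: positive z means more ATP and so rescue of galactose-driven cybrid death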); conditions: complex I mutant cybrid cells, 72 h, stronger effect = higher value
R275C/beta2Delta = test: modulators of BK channel variants, profiling panel, selectivity assay, cell-based, U2OS BacMam, thallium flux, beta subunits (AID 1259406;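 active = thallium flux through the channel raised or lowered by more than 3 SD from vehicle-only wells, actives on both sides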;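 note: initial slope of Thallos dye fluorescence rise after thallium is added; log ratio against the mean of 0.3% DMSO vehicle wells on the same plate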); conditions: at 30 µM
R275C/beta4 = test: as above; conditions: at 30 µM
R275C/Slo1WT/beta2 = test: as above; conditions: at 30 µM
[16] = hESC survival regulators, cell-based (AID 493140); conditions: human embryonic stem cell survival screen; stronger effect = higher value;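 note: cells exposed to compounds for four days before counting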

Row | Structure (SMILES) | inhibition [1] [%] | score [2] | rescue above control [3] | cytochrome c release ratio [4] | inhibition of aggregation [5] [%] | glutamate uptake change [6] [%] | aggregation suppression score [7] | fluorescence ratio [8] | inhibition [9] | inhibition [10] | fluorescence ratio [11] | mean signal [12] | remaining NAD [13] | luciferase signal [14] | z-score [15] | log fold change Tl+ flux (R275C/beta2Delta) | log fold change Tl+ flux (R275C/beta4) | log fold change Tl+ flux (R275C/Slo1WT/beta2) | survival [16]
1 | Cc1cn([C@H]2C[C@H](N=[N+]=[N-])[C@@H](CO)O2)c(=O)[nH]c1=O | -8.49 | 1.46 | 1.62 | 1.1 | 48.1 | -23.5 | 1.12 | 1.05 (inactive) | -3.18% (inactive) | -2.76% (inactive) | 1.04 (inactive) | 236 (inactive) | 10 nM (inactive) | 44 AU (inactive) | 0.4 (inactive) and 0.685 (inactive) | 0.0219 (inactive) | 0.00485 (inactive) | 0.022 (inactive) | 
2 | COc1cc2nc(N(C)CCCNC(=O)C3CCCO3)nc(N)c2cc1OC (stereo not drawn) |  |  |  |  |  |  |  | 1.04 (inactive) | -1.98% (inactive) | -3.95% (inactive) | 1.02 (inactive) | 257 (inactive) | 10 nM (inactive) | 28 AU (inactive) | -0.01 (inactive) and 0.43 (inactive) | -0.00473 (inactive) | -0.0149 (inactive) | 0.00335 (inactive) | 6.42 (inactive)
3 | CN(C)CCc1c[nH]c2ccc(C[C@H]3COC(=O)N3)cc12 |  |  |  |  |  |  |  | 1.02 (inactive) | -2.84% (inactive) | -4.33% (inactive) | 1 (inactive) | 245 (inactive) | 10 nM (inactive) | 32 AU (inactive) |  | -0.0113 (inactive) | 0.00246 (inactive) | 0.0342 (inactive) | 
4 | NS(=O)(=O)c1cc2c(cc1C(F)(F)F)NC(Cc1ccccc1)NS2(=O)=O (stereo not drawn) | 23.3 | 1.25 | -3.69 | 1.06 | 66.2 | 10.7 | 1.15 | 1.02 (inactive) | -0.45% (inactive) | 1.05% (inactive) | 0.99 (inactive) | 239 (inactive) | 10 nM (inactive) | 36 AU (inactive) | 1.88 (inactive) | 0.0558 (inactive) | -0.00759 (inactive) | -0.0386 (inactive) | 3.67 (inactive)
5 | COc1ccc(OC)c(C(O)CNC(=O)CN)c1 (stereo not drawn) | -17.3 | 1.3 | -4.55 | 1.63 | 41.7 | -11.6 | 1.16 | 1 (inactive) | -2.27% (inactive) | -2.76% (inactive) | 1.02 (inactive) | 239 (inactive) | 10 nM (inactive) | 124 AU (inactive) | 0.54 (inactive) | -0.0183 (inactive) | 0.00841 (inactive) | 0.0391 (inactive) | 18.8 (inactive)
6 | CO[C@@]1(NC(=O)Cc2cccs2)C(=O)N2C(C(=O)O)=C(COC(N)=O)CS[C@@H]21 | 10 | 0.25 | -4.75 | 0.94 | 27.8 | -21.4 | 0.182 | 1.06 (inactive) | 0.45% (inactive) | 27.7% (active) | 1.01 (inactive) | 248 (inactive) | 10 nM (inactive) | 108 AU (inactive) | -0.58 (inactive) | -0.0512 (inactive) | 0.0012 (inactive) | 0.00869 (inactive) | 2.08 (inactive)
7 | CC(C)(C)NCC(O)COc1cccc2c1C[C@H](O)[C@H](O)C2 (stereo partly drawn) | 27.5 | 1.45 | -2.31 | 0.46 | 78.2 | -4.44 | 1.12 | 0.99 (inactive) | -1.36% (inactive) | 0.29% (inactive) | 0.9 (inactive) | 269 (inactive) | 10 nM (inactive) | 100 AU (inactive) | 0.01 (inactive) | 0.0276 (inactive) | -0.0328 (inactive) | 0.00485 (inactive) | 5.83 (inactive)
8 | NC(=O)c1cnccn1 | -0.34 | 1.27 | -9.49 | 1.22 | 69.8 | 25.2 | 0.921 | 0.1 (active) | -4.09% (inactive) | -2.76% (inactive) | 0.96 (inactive) | 263 (inactive) | 10 nM (inactive) | 48 AU (inactive) | 0.985 (inactive) and -0.015 (inactive) | -0.0119 (inactive) | -0.0116 (inactive) | 0.0474 (inactive) | 19.9 (inactive)
9 | Nc1ncn([C@@H]2O[C@H](CO)[C@@H](O)[C@H]2O)c(=O)n1 | -3.83 | 1.31 | 17.7 | 1.03 | 38.1 | 3.18 | 1.25 | 1.02 (inactive) | 1.36% (inactive) | 4.86% (inactive) | 1.04 (inactive) | 231 (inactive) | 10 nM (inactive) | 60 AU (inactive) | -1.16 (inactive) and -0.05 (inactive) | 0.0218 (inactive) | 0.000291 (inactive) | -0.00199 (inactive) | 
